Inconclusive results are not listed. Active and inactive are the calls of the source. The calls were made as follows: active = hit-call score of the fitted dose curve at least 0.9, where 1 is the maximum; inconclusive = response in the unintended direction; inactive = score below 0.9.

For test [1], the target named is Estrogen receptor (Homo sapiens) (UniProt P03372). The test is described as follows: OT_ER_ERaERa_0480: Odyssey Thera (OT) 8-hour HEK293T Protein-Complementation Assay for Estrogen Receptor-alpha/-alpha Homodimer (AID 2283351).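 Also: rise in fluorescence from reassembled reporter fragments on ERα LBD homodimer in nucleus or whole cell.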 Summed up: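 HEK293T cells stably expressing a PCA pair of ER alpha LBD (residues 310-547) were dosed for 8 hours. The gain in fluorescence intensity, nuclear for agonists and whole-cell for antagonists, was measured by laser scanning cytometry against DMSO vehicle.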

Test [2] deals with Androgen Receptor/SRC-1 Co-activator, AR (gene 367) (UniProt P10275). The test is described as follows: OT_AR_ARSRC1_0960: Odyssey Thera (OT) 16-hour HEK293T Protein-Complementation Assay for Androgen Receptor/SRC-1 Co-activator (AID 2283353).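 Also: actives raise the signal above DMSO so potency reflects increased AR and SRC-1 complex.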 Summed up: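 Endpoint is gain-of-signal N/C fluorescence ratio in the 488 nm channel versus DMSO, from at least 400 cells per image, measured 16 h post-dosing. Cells: HEK293T stably carrying split-Venus AR/SRC-1 complementation constructs.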

Test [3] shares this target. The test is described as follows: OT_AR_ARSRC1_0480: Odyssey Thera (OT) 8-hour HEK293T Protein-Complementation Assay for Androgen Receptor/SRC-1 Co-activator (AID 2283354).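 Also: hits raise the complementation signal above DMSO so AC50 marks enhancers.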 Summed up:
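After 8 h dosing, stably expressing HEK293T cells with split-Venus AR/SRC-1 fusions were imaged (488, 635nm). The 488nm N/C ratio per image gave the endpoint, analysed in the positive direction against DMSO.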

Test [4] has as its target T1, Estrogen receptor (Homo sapiens) + Estrogen receptor beta (Homo sapiens) (UniProt P03372+Q92731). The test is described as follows: OT_ER_ERaERb_1440: Odyssey Thera (OT) 24-hour HEK293T Protein-Complementation Assay for Estrogen Receptor-alpha/-beta Homodimer (AID 2283356).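 Also: heteromer of ER alpha and ER beta binding domains; hits raise reporter fluorescence and both agonists and antagonists give an increase.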 Summed up:
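Readout: mean fluorescence intensity in nucleus (agonists) or nucleus plus cytoplasm (antagonists), read by laser scanning cytometer after 24 h compound exposure of HEK293T cells carrying ERα/ERβ LBD fragment-complementation constructs; DMSO baseline.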

Test [5] deals with Estrogen receptor beta (Homo sapiens) (UniProt Q92731). The test is described as follows: OT_ER_ERbERb_0480: Odyssey Thera (OT) 8-hour HEK293T Protein-Complementation Assay for Estrogen Receptor-beta/-beta Homodimer (AID 2283357).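 Also: active means signal gain over DMSO baseline.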 Summed up:
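Fluorescence gain from complemented reporter fragments on ER-beta LBD homodimer in HEK293T was quantified against DMSO controls after 8 h treatment, fixation in 4% formaldehyde and Draq5 staining.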

The target in test [6] is T1, Estrogen receptor (Homo sapiens) + Estrogen receptor beta (Homo sapiens). The test is described as follows: OT_ER_ERaERb_0480: Odyssey Thera (OT) 8-hour HEK293T Protein-Complementation Assay for Estrogen Receptor-alpha/-beta Heterodimer (AID 2283352). Summed up:
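Fluorescence intensity readout from a protein-fragment complementation reporter in HEK293T; ER-alpha/ER-beta LBD heterodimer. Dosing 8 h. Gain-of-signal fit relative to DMSO negative control; laser scanning cytometry of whole-well cell population.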

Test [7] has as its target human Thyroid Receptor Alpha (TRa), THRA (gene 7067) (UniProt P10827). The test is described as follows: NVS_NR_hTRa_Antagonist: NovaScreen (NVS) Nuclear Receptor Binding Assay for human Thyroid Receptor Alpha Antagonism (TRa) (AID 2283362).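 Also: activity is loss of signal relative to DMSO baseline.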 Summed up:
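AlphaLISA chemiluminescent immunoassay readout, taken 1 h post-dosing in a cell-free system with extracted protein. Activity was scored as signal loss against DMSO negative control, from duplicate single-concentration (25 uM) testing followed by concentration-response follow-up.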

The target in test [8] is rat Mineralocorticoid Receptor (MR), Nr3c2 (gene 25672) (UniProt P22199). The test is described as follows: NVS_NR_rMR: NovaScreen (NVS) Nuclear Receptor Binding Assay for rat Mineralocorticoid Receptor (MR) (AID 2283355). Summed up: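 Single-concentration duplicate screen (25 uM) of radioligand binding in adrenalectomized rat brain supernatant; scintillation detection 24 h after dosing. Positive and negative controls ran on each plate, and confirmed actives went to concentration-response.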

Test [9] has as its target PGR (gene 5241) (UniProt P06401). The test is described as follows: NVS_NR_hPR: NovaScreen (NVS) Nuclear Receptor Binding Assay for human Progestron Receptor (PR) (AID 2283360).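 Also: active means loss of bound radioligand signal versus DMSO baseline.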 Summed up:
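T47D-derived receptor preparation, cell-free, with tritiated or iodinated radioligand displacement measured by scintillation 18 h post-dosing. Single 25 uM duplicate screen, then concentration series; signal loss relative to DMSO.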

T1 sequence (P03372 whole entry, looked up, the tested form may be a part): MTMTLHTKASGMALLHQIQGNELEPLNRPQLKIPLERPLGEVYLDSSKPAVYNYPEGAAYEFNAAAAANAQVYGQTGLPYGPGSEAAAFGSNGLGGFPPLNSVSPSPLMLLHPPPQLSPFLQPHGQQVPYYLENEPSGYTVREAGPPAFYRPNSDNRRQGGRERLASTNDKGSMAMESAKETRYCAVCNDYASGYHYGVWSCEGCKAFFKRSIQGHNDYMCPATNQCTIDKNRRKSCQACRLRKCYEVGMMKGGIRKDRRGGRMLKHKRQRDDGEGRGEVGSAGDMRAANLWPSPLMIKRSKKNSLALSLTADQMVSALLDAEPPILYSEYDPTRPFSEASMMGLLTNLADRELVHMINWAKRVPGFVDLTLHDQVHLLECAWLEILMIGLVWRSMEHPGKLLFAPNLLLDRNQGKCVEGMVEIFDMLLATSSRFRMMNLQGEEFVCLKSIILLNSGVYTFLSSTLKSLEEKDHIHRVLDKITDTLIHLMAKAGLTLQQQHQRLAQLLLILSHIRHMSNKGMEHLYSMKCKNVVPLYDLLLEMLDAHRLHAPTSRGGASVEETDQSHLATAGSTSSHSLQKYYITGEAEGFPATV
T1 sequence (Q92731 whole entry, looked up, the tested form may be a part): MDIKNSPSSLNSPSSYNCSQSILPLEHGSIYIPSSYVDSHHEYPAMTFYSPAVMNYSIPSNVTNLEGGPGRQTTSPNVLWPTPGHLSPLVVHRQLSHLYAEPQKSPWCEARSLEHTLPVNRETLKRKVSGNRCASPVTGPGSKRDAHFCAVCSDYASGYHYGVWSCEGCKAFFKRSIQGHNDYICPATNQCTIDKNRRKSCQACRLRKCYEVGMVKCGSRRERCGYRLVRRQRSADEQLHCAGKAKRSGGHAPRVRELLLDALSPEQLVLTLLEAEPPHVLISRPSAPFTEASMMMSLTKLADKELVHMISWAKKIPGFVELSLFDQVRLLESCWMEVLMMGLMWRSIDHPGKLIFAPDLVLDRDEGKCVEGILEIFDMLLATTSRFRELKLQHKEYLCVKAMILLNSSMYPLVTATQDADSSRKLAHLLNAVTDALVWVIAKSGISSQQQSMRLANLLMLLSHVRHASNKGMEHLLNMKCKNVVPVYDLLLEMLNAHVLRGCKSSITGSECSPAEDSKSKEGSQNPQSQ
Estrogen receptor (Homo sapiens), sequence (P03372 whole entry, looked up, the tested form may be a part): as the sequence (P03372 whole entry, looked up, the tested form may be a part) above
Estrogen receptor beta (Homo sapiens), sequence (Q92731 whole entry, looked up, the tested form may be a part): as the sequence (Q92731 whole entry, looked up, the tested form may be a part) above
Androgen Receptor/SRC-1 Co-activator, AR (gene 367), sequence (P10275 whole entry, looked up): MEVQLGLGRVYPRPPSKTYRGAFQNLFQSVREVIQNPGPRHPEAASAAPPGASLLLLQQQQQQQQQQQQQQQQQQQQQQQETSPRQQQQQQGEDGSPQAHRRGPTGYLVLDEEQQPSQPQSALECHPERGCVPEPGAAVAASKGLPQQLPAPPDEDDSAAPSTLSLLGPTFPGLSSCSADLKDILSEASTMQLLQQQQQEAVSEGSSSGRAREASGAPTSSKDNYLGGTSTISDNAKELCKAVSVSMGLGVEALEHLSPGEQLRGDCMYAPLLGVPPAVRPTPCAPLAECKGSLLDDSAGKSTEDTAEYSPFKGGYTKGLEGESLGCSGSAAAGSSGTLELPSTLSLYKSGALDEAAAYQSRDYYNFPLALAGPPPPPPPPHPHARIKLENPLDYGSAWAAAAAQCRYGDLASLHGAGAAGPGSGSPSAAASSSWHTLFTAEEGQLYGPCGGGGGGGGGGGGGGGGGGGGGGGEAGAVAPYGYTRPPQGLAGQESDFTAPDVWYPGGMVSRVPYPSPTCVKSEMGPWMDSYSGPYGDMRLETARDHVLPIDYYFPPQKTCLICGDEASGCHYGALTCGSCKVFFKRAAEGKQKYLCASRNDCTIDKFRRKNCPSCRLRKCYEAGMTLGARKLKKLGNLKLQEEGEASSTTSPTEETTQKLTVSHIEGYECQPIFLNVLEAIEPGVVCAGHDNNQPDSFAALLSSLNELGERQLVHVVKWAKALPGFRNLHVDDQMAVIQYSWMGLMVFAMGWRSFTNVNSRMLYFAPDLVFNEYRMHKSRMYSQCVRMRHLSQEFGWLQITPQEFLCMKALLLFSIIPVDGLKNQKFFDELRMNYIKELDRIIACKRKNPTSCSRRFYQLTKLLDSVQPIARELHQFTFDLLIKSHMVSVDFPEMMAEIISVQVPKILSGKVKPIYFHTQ
human Thyroid Receptor Alpha (TRa), THRA (gene 7067), sequence (P10827 whole entry, looked up): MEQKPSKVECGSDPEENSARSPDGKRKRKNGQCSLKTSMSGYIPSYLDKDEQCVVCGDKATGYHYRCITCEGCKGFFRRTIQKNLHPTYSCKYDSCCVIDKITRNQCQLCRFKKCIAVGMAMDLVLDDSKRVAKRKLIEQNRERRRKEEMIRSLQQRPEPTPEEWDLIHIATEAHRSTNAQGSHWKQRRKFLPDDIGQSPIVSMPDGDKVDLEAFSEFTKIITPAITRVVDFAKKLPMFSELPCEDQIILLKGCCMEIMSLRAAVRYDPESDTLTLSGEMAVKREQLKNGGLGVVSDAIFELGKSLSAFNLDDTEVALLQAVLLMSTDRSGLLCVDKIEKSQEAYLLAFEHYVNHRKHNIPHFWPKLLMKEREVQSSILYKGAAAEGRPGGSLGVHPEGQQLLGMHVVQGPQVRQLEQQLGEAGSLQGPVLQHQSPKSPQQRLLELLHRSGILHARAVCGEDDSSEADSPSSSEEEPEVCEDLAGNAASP
rat Mineralocorticoid Receptor (MR), Nr3c2 (gene 25672), sequence (P22199 whole entry, looked up): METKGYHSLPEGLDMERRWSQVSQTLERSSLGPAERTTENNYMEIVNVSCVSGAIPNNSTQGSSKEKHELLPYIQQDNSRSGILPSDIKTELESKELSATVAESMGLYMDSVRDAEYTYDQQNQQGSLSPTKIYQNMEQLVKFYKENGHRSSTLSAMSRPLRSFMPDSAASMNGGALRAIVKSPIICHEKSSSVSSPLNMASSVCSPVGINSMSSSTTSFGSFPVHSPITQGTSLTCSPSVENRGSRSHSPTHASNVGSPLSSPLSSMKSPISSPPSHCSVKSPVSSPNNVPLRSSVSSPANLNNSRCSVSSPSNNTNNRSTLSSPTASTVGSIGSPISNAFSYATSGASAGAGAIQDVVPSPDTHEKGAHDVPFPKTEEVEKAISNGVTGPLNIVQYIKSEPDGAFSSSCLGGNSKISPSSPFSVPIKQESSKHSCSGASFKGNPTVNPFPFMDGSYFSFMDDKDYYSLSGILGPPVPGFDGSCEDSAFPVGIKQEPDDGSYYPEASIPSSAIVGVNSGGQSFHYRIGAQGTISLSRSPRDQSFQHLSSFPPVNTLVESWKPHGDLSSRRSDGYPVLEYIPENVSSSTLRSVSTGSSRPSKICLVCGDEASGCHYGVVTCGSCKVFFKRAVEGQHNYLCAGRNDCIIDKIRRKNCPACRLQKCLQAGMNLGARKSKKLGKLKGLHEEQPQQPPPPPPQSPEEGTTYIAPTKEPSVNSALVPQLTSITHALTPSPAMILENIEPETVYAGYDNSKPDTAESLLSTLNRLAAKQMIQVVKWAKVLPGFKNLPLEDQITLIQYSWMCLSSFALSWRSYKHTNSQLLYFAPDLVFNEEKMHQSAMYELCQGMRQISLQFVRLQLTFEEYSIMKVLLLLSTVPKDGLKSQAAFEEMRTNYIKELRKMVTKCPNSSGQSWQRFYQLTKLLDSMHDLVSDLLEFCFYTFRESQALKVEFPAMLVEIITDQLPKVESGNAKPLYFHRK
PGR (gene 5241), sequence (P06401 whole entry, looked up): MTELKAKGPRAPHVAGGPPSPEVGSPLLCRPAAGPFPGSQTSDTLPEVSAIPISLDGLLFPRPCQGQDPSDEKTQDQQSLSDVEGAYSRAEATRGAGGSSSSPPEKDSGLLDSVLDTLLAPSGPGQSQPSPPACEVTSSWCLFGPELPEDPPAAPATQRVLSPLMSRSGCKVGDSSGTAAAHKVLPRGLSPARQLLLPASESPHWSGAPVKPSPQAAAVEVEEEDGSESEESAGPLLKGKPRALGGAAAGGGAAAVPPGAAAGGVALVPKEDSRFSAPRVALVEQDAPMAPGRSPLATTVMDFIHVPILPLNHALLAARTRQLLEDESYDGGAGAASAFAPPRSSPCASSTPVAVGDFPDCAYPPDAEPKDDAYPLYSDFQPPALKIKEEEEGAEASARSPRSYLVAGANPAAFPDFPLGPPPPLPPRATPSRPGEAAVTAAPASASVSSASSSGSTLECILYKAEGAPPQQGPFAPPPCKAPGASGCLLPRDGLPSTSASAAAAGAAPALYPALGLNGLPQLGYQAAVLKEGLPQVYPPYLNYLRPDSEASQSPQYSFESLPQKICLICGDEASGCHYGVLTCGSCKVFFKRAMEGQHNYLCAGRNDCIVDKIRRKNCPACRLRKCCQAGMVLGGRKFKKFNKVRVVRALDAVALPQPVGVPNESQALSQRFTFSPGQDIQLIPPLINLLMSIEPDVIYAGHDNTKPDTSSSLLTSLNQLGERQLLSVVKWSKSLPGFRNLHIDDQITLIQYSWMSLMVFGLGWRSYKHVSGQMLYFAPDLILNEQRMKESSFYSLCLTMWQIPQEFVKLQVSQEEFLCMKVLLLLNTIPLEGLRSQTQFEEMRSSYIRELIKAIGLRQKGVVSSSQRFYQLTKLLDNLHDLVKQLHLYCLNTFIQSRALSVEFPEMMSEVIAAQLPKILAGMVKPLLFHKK

For the compound `NCCCN1CCOCC1`, the result in [1], in test [2], in test [3], in test [4] and in test [5] was inactive.
As for `CC(C)(N)CO`, the compound was classed as inactive in test [1], in test [6], in test [4] and in [5].
As to `CCN(CC)c1ccc2c(-c3ccccc3C(=O)O)c3ccc(=[N+](CC)CC)cc-3oc2c1`, the AC50 was 12.2 µM (active) in [1], 12 µM (active) in test [6], 12 µM (active) in [4] and 12.2 µM (active) in [5].
Consider `Cc1ccc(S)cc1`, for which the outcome in test [1], in test [6], in test [4] and in test [5] was inactive.
`c1ccc(CCCc2ccccn2)cc1`: the call in test [1], in test [6], in test [4] and in test [5] was inactive.
Regarding `CCN(CC)c1ccc(C(=C2C=CC(=[N+](CC)CC)C=C2)c2ccc(S(=O)(=O)O)cc2S(=O)(=O)[O-])cc1`, the compound was called inactive in [2], in test [3] and in [5]. Also, the AC50 in test [7] is 8.03 µM (active).
Regarding `C=C(C)C(=O)O`, the outcome in test [1], in [6] and in test [4] was inactive.
For `CCCCCCCCC=O`, the compound was classed as inactive in test [1], in test [6], in test [4] and in [5].
Take `CC1COc2ccccc2N1C(=O)C(Cl)Cl` (stereo unspecified): the compound was called inactive in [1], in [6], in [4] and in test [5].
As for `c1ccc2[nH]ccc2c1`, the outcome in test [2], in test [3], in [5] and in test [7] was inactive.
On to `CCCCc1ccc(N)cc1`, for which the outcome in test [1] and in test [5] was inactive. The AC50 was 50 µM (active) in test [6] and 39.6 µM (active) in test [4].
In the case of `CC(C)c1cccc(O)c1`, the compound was called inactive in test [1] and in [4]. Moreover, the AC50 in test [6] and in test [5] was 52 µM (active) throughout.
`CC(=O)C=CC1=C(C)CCCC1(C)C`: the call in [1] was inactive.
In the case of `CCCCCCCCCCCCCCCC(=O)OC[C@H](O)[C@H]1OC(=O)C(O)=C1O`, the result in [3] and in test [7] was inactive.
As for `CC(=O)O[C@]1(C(C)=O)CC[C@H]2[C@@H]3C[C@H](C)C4=CC(=O)CC[C@]4(C)[C@H]3CC[C@@]21C`, in test [8], the AC50 was 569 nM (active).
Turning to `C#C[C@]1(O)CC[C@H]2[C@@H]3CCC4=Cc5oncc5C[C@]4(C)[C@H]3CC[C@@]21C`, the outcome in [8] was inactive. Besides, the AC50 in test [9] is 41.5 µM (active).
As to `CN(CCOc1ccc(CC2SC(=O)NC2=O)cc1)c1ccccn1` (stereo unspecified), the call in test [9] was inactive.
For `COc1ccc(O)cc1`, the compound was called inactive in test [7].

The AC50 is the concentration giving half of the maximal activity seen.

For the origin of these results see PubChem BioAssay (EPA / NIEHS).
